Source: PubChem BioAssay AID1159580 (chemical genetic matrix, 2015)
The campaign covered roughly 5,500 compounds. About 2,000 (36%) were called active. Roughly 18% stayed inconclusive and do not appear here. Cut-off read from the data, not from the text of the source: active = normalized growth mostly below about 0.91 (no sharp cut-off); inconclusive = no clear call, values can overlap the other calls; inactive = mostly above about 0.92. Some of the results follow.

Assay: chemical genetic growth profiling, strain panel (AID 1159580);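 note: tested at 20 µM; growth read once vehicle control cultures reached saturation at 30 °C; 1 = growth at the plate median or of vehicle wells; lower values mean less growth of the strain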
Conditions: growth OD

Measured: normalized growth

COc1ccc(CNc2ccccc2-c2nc3ccccc3[nH]2)cc1
active: S. cerevisiae deletion strains, locus YDL134C, strain PPH21, stronger effect = lower value 0.87 | S. cerevisiae deletion strains, locus YEL061C, strain CIN8, stronger effect = lower value 0.861 | S. cerevisiae deletion strains, locus YHR030C, strain SLT2, stronger effect = lower value 0.431 | S. cerevisiae deletion strains, locus YKL190W, strain CNB1, stronger effect = lower value 0.881 | S. cerevisiae deletion strains, locus YLR039C, strain RIC1, stronger effect = lower value 0.529 | S. cerevisiae deletion strains, locus YLR085C, strain ARP6, stronger effect = lower value 0.514 | S. cerevisiae deletion strains, locus YLR262C, strain YPT6, stronger effect = lower value 0.648 | S. cerevisiae deletion strains, locus YMR307W, strain GAS1, stronger effect = lower value 0.52 | S. cerevisiae deletion strains, locus YNL298W, strain CLA4 (second series), stronger effect = lower value 0.789 | S. cerevisiae deletion strains, locus YNR030W, strain Alg12, stronger effect = lower value 0.867 | S. cerevisiae deletion strains, locus YOL006C, strain TOP1, stronger effect = lower value 0.57 | S. cerevisiae deletion strains, locus YPL241C, strain CIN2, stronger effect = lower value 0.818 | S. cerevisiae deletion strains, locus YPR135W, strain CTF4, stronger effect = lower value 0.498 | S. cerevisiae strains, strain wild type, stronger effect = lower value 0.881
inactive: S. cerevisiae deletion strains, locus YAL013W, strain DEP1, stronger effect = lower value 0.967 | S. cerevisiae deletion strains, locus YBR229C, strain ROT2, stronger effect = lower value 0.944 | S. cerevisiae deletion strains, locus YCL061C, strain MRC1, stronger effect = lower value 0.941 | S. cerevisiae deletion strains, locus YDL101C, strain DUN1, stronger effect = lower value 0.937 | S. cerevisiae deletion strains, locus YDR150W, strain NUM1, stronger effect = lower value 0.934 | S. cerevisiae deletion strains, locus YGR078C, strain PAC10, stronger effect = lower value 0.952 | S. cerevisiae deletion strains, locus YGR229C, strain SMI1, stronger effect = lower value 0.95 | S. cerevisiae deletion strains, locus YHR087W, strain rtc3, stronger effect = lower value 0.92 | S. cerevisiae deletion strains, locus YJL187C, strain SWE1, stronger effect = lower value 0.978 | S. cerevisiae deletion strains, locus YJR043C, strain POL32, stronger effect = lower value 0.957 | S. cerevisiae deletion strains, locus YJR075W, strain HOC1, stronger effect = lower value 0.937 | S. cerevisiae deletion strains, locus YLR058C, strain SHM2 (second series), stronger effect = lower value 0.956 | S. cerevisiae deletion strains, locus YML094W, strain GIM5, stronger effect = lower value 0.882 | S. cerevisiae deletion strains, locus YMR219W, strain ESC1, stronger effect = lower value 0.983 | S. cerevisiae deletion strains, locus YMR263W, strain SAP30, stronger effect = lower value 0.948 | S. cerevisiae deletion strains, locus YNL128W, strain TEP1, stronger effect = lower value 0.917 | S. cerevisiae deletion strains, locus YNL153C, strain GIM3, stronger effect = lower value 0.959 | S. cerevisiae deletion strains, locus YNL322C, strain KRE1, stronger effect = lower value 0.978 | S. cerevisiae deletion strains, locus YPL055C, strain LGE1, stronger effect = lower value 0.797
